For 10 compounds, Potency and outcome results are on record in PubChem BioAssay (NCATS).

The nature of assay [1]: P-glycoprotein substrates identified in KB-8-5-11 adenocarcinoma cell line, qHTS therapeutic library screen (AID 1346987). Further: nearly all actives have a fitted effect of over 65% in size. Further: potency means the concentration at half of the fitted maximal effect. An outline of the steps:
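Human cervical adenocarcinoma KB-8-5-11 cells, selected in colchicine to over-express P-gp and assayed without it, were exposed for 72 h to titrated compounds. An ATP-based luminescent viability signal gave AC50.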

Assay [2] can be described thus: qHTS of pediatric cancer cell lines to identify multiple opportunities for drug repurposing: Primary screen for TC32 cells (AID 1347089). Further: nearly all actives have a fitted effect of over 60% in size. The essentials: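 A viability screen of TC32 cells was run over 48 h, with primary MIPE doses spanning 0.78 nM–46 µM and NPC doses 0.59 nM–46 µM. ATP luminescence (CellTiter-Glo) served as the read-out.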
A general note: Quantitative high-throughput screening tests each substance at several concentrations.

Assay [3] in a line: qHTS of pediatric cancer cell lines to identify multiple opportunities for drug repurposing: Primary screen for A673 cells (AID 1347092). Further: nearly all actives have a fitted effect of over 45% in size. Further: potency means the concentration at half of the fitted maximal effect. The essentials: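 Titration-based qHTS on A673 cells: MIPE compounds spanned 11 points (0.78 nM to 46 µM final), NPC compounds 8 points (0.59 nM to 46 µM final). Viability after 48 h was measured by ATP luminescence.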
The nature of assay [4]: qHTS of pediatric cancer cell lines to identify multiple opportunities for drug repurposing: Primary screen for SK-N-MC cells (AID 1347093). Further: potency means the concentration at half of the fitted maximal effect. The essentials:
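Metabolically active cells were quantified by ATP-dependent luminescence (CellTiter-Glo, 15 min at room temperature) following 48 h treatment. Cells had been plated at 500-1,000 per well and settled for 5 h beforehand.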

Assay [5] can be described thus: qHTS of pediatric cancer cell lines to identify multiple opportunities for drug repurposing: Primary screen for NB-EBc1 cells (AID 1347095). Further: potency means the concentration at half of the fitted maximal effect. An outline of the steps: (§1)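 Phenotypic viability qHTS, 48 h compound exposure, CellTiter-Glo luminescence read-out; multi-concentration dosing so that potency and efficacy derive directly from the primary screen's curves.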
The nature of assay [6]: qHTS of pediatric cancer cell lines to identify multiple opportunities for drug repurposing: Primary screen for U-2 OS cells (AID 1347096). Further: nearly all actives have a fitted effect of over 50% in size. Further: potency means the concentration at half of the fitted maximal effect. An outline of the steps:
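Viability after 48 h compound treatment at 37C, 500-1,000 cells/well, read as ATP luminescence with CellTiter-Glo. Primary screens used 11-point (MIPE, 0.78 nM-46 µM) or 8-point (NPC, 0.59 nM-46 µM) final concentrations; follow-up screens used 11-point dilutions.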

Assay [7] is described as follows: qHTS of pediatric cancer cell lines to identify multiple opportunities for drug repurposing: Primary screen for Saos-2 cells (AID 1347097). Further: nearly all actives have a fitted effect of over 40% in size. Further: potency means the concentration at half of the fitted maximal effect. The essentials: as §1
The nature of assay [8]: qHTS of pediatric cancer cell lines to identify multiple opportunities for drug repurposing: Primary screen for SK-N-SH cells (AID 1347098). Further: nearly all actives have a fitted effect of over 65% in size. Further: potency means the concentration at half of the fitted maximal effect. The essentials: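 Cells (500-1,000/well) rested 5 h, then received compounds for 48 h; metabolically active cells were measured by CellTiter-Glo luminescence. Final concentrations spanned up to 46 µM (MIPE, 11-point) or 0.59 nM-46 µM (NPC, 8-point) in primary screens, 11-point in follow-ups.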

Assay [9] can be described thus: qHTS of pediatric cancer cell lines to identify multiple opportunities for drug repurposing: Primary screen for NB1643 cells (AID 1347099). Further: nearly all actives have a fitted effect of over 50% in size. Further: potency means the concentration at half of the fitted maximal effect. The essentials:
as §1

The target in assay [10] is Atrial natriuretic peptide receptor 2 (Homo sapiens) (UniProt P20594). In words: Natriuretic polypeptide receptor (hNpr2) antagonism - Pilot subtype selectivity assay (AID 1347050; calls by dose curve). An outline of the steps:
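Luminescence from a genetically encoded cGMP luciferase biosensor in hNpr2-expressing HEK293 cells is read before and 20 min after adding 1 nM hNppC. Test compounds, in interplate 1:5 titrations, are added 30-50 min ahead of the agonist.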

Assay [11] has as its target Parathyroid hormone/parathyroid hormone-related peptide receptor (Homo sapiens) (UniProt Q03431). In words: qHTS for PTHR1 Agonists: Optimization Screen against the NCGC LOPAC library (AID 1347079).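 Further: GloSensor cAMP luminescence in HEK-293 GP2 cells expressing human PTHR1 with IBMX.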 An outline of the steps:
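Signal increase flags agonism. GP2 cells, derived from HEK-293, express human PTHR1 and a GloSensor cAMP construct.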

Assay [12] can be described thus: qHTS of pediatric cancer cell lines to identify multiple opportunities for drug repurposing: Primary screen for DAOY cells (AID 1347090). Further: nearly all actives have a fitted effect of over 55% in size. Further: potency means the concentration at half of the fitted maximal effect. The essentials:
(§2)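 Viability measured as metabolically active cells via CellTiter-Glo luminescence following 48 hours of compound exposure, 11-point dilutions in confirmatory testing. 500-1,000 cells/well plated 5 hours before dosing; controls were DMSO and 2.3 µM bortezomib.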

Assay [13] is described as follows: Natriuretic polypeptide receptor (hNpr1) antagonism - Pilot counterscreen GloSensor control cell line (AID 1347045; calls by dose curve; further: series mostly up to about 38 µM). An outline of the steps:
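The SNP-driven cGMP luminescence signal (50 uM, 20 min, room temperature) was measured in GloSensor HEK293 control cells. Compounds were tested as a LOPAC titration series and preincubated for 30-50 min.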
On the technique in general: Counterscreens check selectivity or assay interference.

A short description of assay [14]: NS1 protein of Zika virus - qHTS assay to identify small molecule inhibitors in human HEK 293 cells (AID 1347053). Further: nearly all actives have a fitted effect of over 55% in size. Further: potency means the concentration at half of the fitted maximal effect. An outline of the steps: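 TR-FRET signal from two anti-ZIKV NS1 antibodies quantified NS1 in HEK 293 cells 24 h after MR766 infection at MOI = 0.5; compounds were added 1 h before virus. Uninfected cells and infected cells defined the NS1 normalization range.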

The target of assay [15] is T1, Tyrosine-protein phosphatase non-receptor type substrate 1 (Homo sapiens) + Leukocyte surface antigen CD47 (Homo sapiens) (UniProt P78324+Q08722). Kind of assay: CD47-SIRPalpha protein protein interaction - LANCE assay qHTS validation (AID 1347057; active means well fitted curve in the direction sought with a large enough effect in the signal ratio, with a control signal flat, not every such curve was filed as active; the % refers to the signal ratio; further: series mostly up to about 38 µM). The essentials:
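Inhibition of soluble CD47/SIRPalpha ectodomain association by titrated compounds, measured as 665/615 nm time-resolved FRET ratio after sequential 30 min room-temperature incubations.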

Assay [16] has as its target T1, Tyrosine-protein phosphatase non-receptor type substrate 1 (Homo sapiens) + Leukocyte surface antigen CD47 (Homo sapiens). In words: CD47-SIRPalpha protein protein interaction - HTRF assay qHTS validation (AID 1347058; active means well fitted curve in the direction sought with a large enough effect in the signal ratio, not every such curve was filed as active; the % refers to the signal ratio; further: series mostly up to about 38 µM). An outline of the steps: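 Soluble extracellular domains (6His-CD47, Avi-tag-biotinylated SIRPalpha) in PBS pH 7.4 with 0.05% IGEPAL CA-630. Compounds were preincubated 30 min at RT with CD47 and anti-His-Eu, then SIRPalpha and SAV-XL665 were added. TR-FRET 665/615 ratio.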
(In general: TR-FRET usually uses a lanthanide donor and a delayed reading to cut background.)

Assay [17] shares this target. In words: CD47-SIRPalpha protein protein interaction - Alpha assay qHTS validation (AID 1347059).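 Further: bead proximity luminescence from CD47 binding SIRPalpha after compound preincubation with SIRPalpha.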 An outline of the steps:
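SIRPalpha-biotin 25 nM + cpd, 30 min RT, dark; add CD47-His 12.5 nM, 30 min; add Ni-NTA/SAV beads 10 ug/mL, 30 min; AlphaScreen. Buffer PBS pH 7.4 + 0.05% IGEPAL CA-630. Non-biotinylated SIRPalpha as control inhibitor.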

Assay [18] in a line: qHTS of pediatric cancer cell lines to identify multiple opportunities for drug repurposing: Primary screen for SJ-GBM2 cells (AID 1347091). Further: potency means the concentration at half of the fitted maximal effect. An outline of the steps: as §2
Assay [19] can be described thus: qHTS of pediatric cancer cell lines to identify multiple opportunities for drug repurposing: Primary screen for BT-37 cells (AID 1347094). Further: potency means the concentration at half of the fitted maximal effect. An outline of the steps:
as §1

Values joined by “and” are separate entries in the source; they are usually repeats but may differ in a detail not shown here. Identical values can stand only once. Inconclusive results are not listed. A structure can be active in one record and inactive in another. Active and inactive are the calls of the source. Unless noted, the call rests on the fitted dose curve; in most records, active means well fitted curve in the direction sought with a large enough effect; inconclusive means small, poorly fitted or top-dose-only effect, or another doubt; inactive means no such curve, though single readings can be large; an effect the other way counts as inactive or inconclusive.

Atrial natriuretic peptide receptor 2 (Homo sapiens), sequence (P20594 whole entry, looked up): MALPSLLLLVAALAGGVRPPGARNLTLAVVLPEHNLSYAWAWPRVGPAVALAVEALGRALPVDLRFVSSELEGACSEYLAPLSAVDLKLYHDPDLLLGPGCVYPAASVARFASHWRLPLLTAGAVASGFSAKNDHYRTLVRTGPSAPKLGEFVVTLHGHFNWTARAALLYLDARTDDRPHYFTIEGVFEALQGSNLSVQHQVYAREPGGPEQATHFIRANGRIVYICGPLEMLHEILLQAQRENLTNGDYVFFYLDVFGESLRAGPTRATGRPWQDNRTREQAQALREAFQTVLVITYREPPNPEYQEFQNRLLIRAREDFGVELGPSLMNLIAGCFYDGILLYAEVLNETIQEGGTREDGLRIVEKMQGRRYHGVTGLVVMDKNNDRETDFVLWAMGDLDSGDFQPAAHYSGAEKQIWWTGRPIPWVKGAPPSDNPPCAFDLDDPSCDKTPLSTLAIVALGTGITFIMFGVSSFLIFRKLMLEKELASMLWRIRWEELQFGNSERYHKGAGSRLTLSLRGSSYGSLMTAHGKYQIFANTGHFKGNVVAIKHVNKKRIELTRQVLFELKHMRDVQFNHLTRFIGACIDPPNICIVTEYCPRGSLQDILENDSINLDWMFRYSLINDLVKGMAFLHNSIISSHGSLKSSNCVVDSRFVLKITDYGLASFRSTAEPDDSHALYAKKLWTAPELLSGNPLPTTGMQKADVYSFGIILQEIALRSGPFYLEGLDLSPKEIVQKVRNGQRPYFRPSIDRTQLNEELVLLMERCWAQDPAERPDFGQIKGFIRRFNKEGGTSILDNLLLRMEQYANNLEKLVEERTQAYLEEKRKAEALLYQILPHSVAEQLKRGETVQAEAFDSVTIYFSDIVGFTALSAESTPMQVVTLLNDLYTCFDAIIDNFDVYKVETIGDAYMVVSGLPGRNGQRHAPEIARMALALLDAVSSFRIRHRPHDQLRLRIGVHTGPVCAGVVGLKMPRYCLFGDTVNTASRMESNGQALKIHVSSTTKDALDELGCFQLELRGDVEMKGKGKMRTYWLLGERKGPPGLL
Parathyroid hormone/parathyroid hormone-related peptide receptor (Homo sapiens), sequence (Q03431 whole entry, looked up): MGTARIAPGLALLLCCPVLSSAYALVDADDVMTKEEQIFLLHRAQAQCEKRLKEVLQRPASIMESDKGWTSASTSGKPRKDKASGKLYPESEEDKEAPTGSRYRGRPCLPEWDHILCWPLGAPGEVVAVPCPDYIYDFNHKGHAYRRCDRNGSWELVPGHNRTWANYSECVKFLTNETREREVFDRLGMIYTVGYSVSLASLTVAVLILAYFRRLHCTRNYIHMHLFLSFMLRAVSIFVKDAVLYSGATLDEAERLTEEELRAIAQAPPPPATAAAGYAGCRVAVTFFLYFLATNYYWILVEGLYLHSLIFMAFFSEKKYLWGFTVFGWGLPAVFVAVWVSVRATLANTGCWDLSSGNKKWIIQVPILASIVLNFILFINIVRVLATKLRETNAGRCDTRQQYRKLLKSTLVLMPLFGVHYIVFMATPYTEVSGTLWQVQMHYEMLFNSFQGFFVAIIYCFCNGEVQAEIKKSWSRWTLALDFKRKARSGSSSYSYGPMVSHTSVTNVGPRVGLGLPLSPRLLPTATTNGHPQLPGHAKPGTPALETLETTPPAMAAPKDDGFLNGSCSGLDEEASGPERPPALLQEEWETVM
T1 sequence (P78324 whole entry, looked up, the tested form may be a part): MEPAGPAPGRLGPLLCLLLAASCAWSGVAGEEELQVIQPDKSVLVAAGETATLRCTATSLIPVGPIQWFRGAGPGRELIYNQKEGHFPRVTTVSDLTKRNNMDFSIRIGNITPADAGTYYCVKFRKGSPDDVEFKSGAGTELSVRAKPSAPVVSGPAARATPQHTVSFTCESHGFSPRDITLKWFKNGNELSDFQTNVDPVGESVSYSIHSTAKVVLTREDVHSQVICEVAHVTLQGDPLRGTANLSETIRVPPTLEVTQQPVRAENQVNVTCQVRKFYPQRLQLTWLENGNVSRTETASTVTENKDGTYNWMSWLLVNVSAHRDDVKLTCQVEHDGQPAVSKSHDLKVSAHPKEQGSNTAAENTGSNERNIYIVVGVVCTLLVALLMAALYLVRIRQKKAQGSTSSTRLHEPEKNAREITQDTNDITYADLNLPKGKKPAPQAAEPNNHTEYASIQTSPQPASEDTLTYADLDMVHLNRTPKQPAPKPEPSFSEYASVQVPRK
T1 sequence (Q08722 whole entry, looked up, the tested form may be a part): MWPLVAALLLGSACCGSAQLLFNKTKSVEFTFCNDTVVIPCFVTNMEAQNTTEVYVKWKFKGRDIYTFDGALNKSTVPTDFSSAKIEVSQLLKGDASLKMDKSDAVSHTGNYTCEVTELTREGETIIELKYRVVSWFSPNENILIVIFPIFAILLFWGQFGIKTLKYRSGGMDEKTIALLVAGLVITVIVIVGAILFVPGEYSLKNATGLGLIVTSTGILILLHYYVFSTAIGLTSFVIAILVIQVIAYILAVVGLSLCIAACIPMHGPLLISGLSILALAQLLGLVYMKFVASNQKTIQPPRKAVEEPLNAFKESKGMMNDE

With `COCCOc1nc(-c2ccc(Cl)c(Cl)c2)n(-c2ccc(NC(=O)CCl)cc2)n1`, the Potency entry in assay [1] is “inactive and 14.6 µM (active)”; in assay [3], 4.69 µM (active); in [4], 4.69 µM (active); in assay [5] it was 16.6 µM (active). The Potency result in assay [2] and in assay [6] was “inactive” throughout.

As to `CCS(=O)(=O)N1CC(CC#N)(n2cc(-c3ncnc4[nH]ccc34)cn2)C1`, the Potency entry in [1], in assay [2], in assay [6] and in assay [7] was “inactive” each time. Moreover, the Potency in assay [3] is 14.8 µM (active); in assay [8], 13.6 µM (active); in assay [9], 11.8 µM (active).

With `CC(C)OC(=O)C(C)(C)Oc1ccc(C(=O)c2ccc(Cl)cc2)cc1`, the compound was classed as inactive in assay [10] and in assay [11]. Also, the Potency result in assay [2], in [12], in [3], in assay [7] and in [8] was “inactive” throughout. The Potency in [4] is 20.9 µM (active).

For the compound `C[N+](C)(C)CCCCCC[N+](C)(C)C`, the Potency result in [13], in [14], in assay [2], in assay [12], in [18] and in assay [3] was “inactive” in each case. For the same compound, the Potency entry in assay [4], in [19], in assay [5], in [7], in [8] and in [9] was “inactive” each time. For the same compound, the compound was called inactive in assay [10], in assay [15], in assay [16], in assay [17] and in assay [11].

As to `NS(=O)(=O)c1cccc2c1C(=O)c1cccc(O)c1C2=O`, the Potency was 3.32 µM (active) in assay [14]; 0.935 µM (active) in [12]; 0.59 µM (active) in [18]; 0.372 µM (active) in [3]; 0.935 µM (active) in assay [4]; 0.432 µM (active) in assay [19]. In addition, the Potency in assay [5] is 0.833 µM (active); in [6], 0.59 µM (active); in [7], 0.264 µM (active). Also, the Potency entry in assay [2] was “inactive”.

Consider `COc1ccc2c(Oc3ccc(NC(=O)c4c(C)n(CC(C)(C)O)n(-c5ccccc5)c4=O)cc3F)ccnc2c1`, for which the Potency result in [14], in assay [2] and in [19] was “inactive” throughout. The Potency was 0.059 µM (active) in assay [18], 23.5 µM (active) in assay [3], 14.8 µM (active) in assay [4] and 26.4 µM (active) in [7].

On to `O=c1c(-c2ccc(O)cc2)coc2cc(O)ccc12`, for which the Potency result in assay [13], in [14], in assay [2], in assay [12], in assay [18] and in assay [3] was “inactive” in each case. The Potency result in assay [19], in [5], in [6], in [7] and in [9] was “inactive” each time. The compound was called inactive in assay [10] and in [11].

On to `COc1ccc(Cc2nccc3cc(OC)c(OC)cc23)cc1OC`, for which the Potency entry in assay [13] is “inactive”. The result in assay [15], in [16], in [17] and in assay [11] was inactive.

`Cc1cc(OCCCc2c(C(=O)O)n(Cc3cccnc3)c3c(-c4c(COc5ccc(N6CCN([S+](C)(=O)[O-])CC6)cc5)nn(C)c4C)cccc23)cc(C)c1Cl`: the Potency result in assay [1], in assay [2] and in [6] was “inactive” in each case. Further, the Potency is 5.9 µM (active) in assay [4], 23.5 µM (active) in assay [5], 18.7 µM (active) in assay [7] and 23.5 µM (active) in assay [9].

As for `N#CC(=C(N)Sc1ccccc1N)C(C#N)=C(N)Sc1ccccc1N`, the Potency result in [14], in assay [2] and in [5] was “inactive” throughout. In addition, the Potency in assay [12] is 23.5 µM (active); in assay [3], 2.35 µM (active); in assay [4], 2.96 µM (active); in assay [7], 29.6 µM (active).
